Rows were chosen to be rich in hits. Some 32% of all compounds tested hit in one or more screens of this group.
PostGolgi yeast: growth inhibition of a yeast mutant, post-Golgi transport screen | post-Golgi transport phenotypic cell assay | inhibition, % at 10 µM | AID 739 | 0.9% of 98,000 active;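 also: yeast cells grown in 1536-well plates; yeast grown about 18 h at 30C before absorbance read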
CYP2C9 act: activators of human CYP2C9. P11712. recombinant CYP2C9, luciferin-H conversion, luminescence; stronger effect = higher value; factor 1 = untreated enzyme, 0 = blocked. activation factor at 5 µM. 1.4% of 96,000 active. AID 1024;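 active = activation factor of 2 or more for CYP2C9 at a 5 µM dose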;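 also: 0 = sulfaphenazole-blocked wells and 1 = vehicle-only wells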
Target sequence (P11712 whole entry, looked up): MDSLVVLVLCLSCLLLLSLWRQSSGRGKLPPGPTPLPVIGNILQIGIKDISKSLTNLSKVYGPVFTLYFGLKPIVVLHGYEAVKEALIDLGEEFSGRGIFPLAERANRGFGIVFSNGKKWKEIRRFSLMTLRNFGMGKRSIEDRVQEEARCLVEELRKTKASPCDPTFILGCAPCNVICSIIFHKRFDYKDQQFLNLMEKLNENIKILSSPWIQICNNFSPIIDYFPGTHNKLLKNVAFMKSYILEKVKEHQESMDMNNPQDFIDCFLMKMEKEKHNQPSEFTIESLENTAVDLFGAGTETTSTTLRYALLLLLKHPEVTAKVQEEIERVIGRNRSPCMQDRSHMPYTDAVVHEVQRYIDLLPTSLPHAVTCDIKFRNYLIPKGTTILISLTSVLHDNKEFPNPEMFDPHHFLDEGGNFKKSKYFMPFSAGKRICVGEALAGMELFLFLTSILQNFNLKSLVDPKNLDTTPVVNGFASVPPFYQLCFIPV
CYP2C9 inhib: blocks human cytochrome P450 2C9 | P11712 | CYP2C9 Supersomes, luciferin-H conversion, luminescence | 20% of 96,000 active | inhibition, % at 5 µM | AID 777;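 active = blocking of liver enzyme CYP2C9 beyond about 50% at 5 µM, limit read from the data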
CYP2C19 inh: blocks human cytochrome P450 2C19; P33261; CYP2C19 Supersomes, luciferin-H EGE luminescence, 30 min; 21% of 96,000 active; inhibition, % at 5 µM;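 active = CYP2C19 inhibition above a set limit at 5 µM in the primary screen, cut at about 50% in these data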;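 also: plate controls were negative control wells for no effect and 2.5 mM tranylcypromine positive control for full effect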
CYP2C19 act: increases human CYP2C19 enzyme activity; P33261; recombinant CYP2C19, luciferin-H EGE luminescence; stronger effect = higher value; 0 = fully inhibited enzyme, 1 = untreated enzyme; activation factor at 5 µM; 96,000 tested, under 10 active; AID 1025;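 active = activation factor of at least 2 at 5 µM in the primary screen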;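 also: 0 = wells with 2.5 mM tranylcypromine and 1 = vehicle-only wells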
PostGolgi ctrl: growth of the yeast control strain, post-Golgi counter-screen | efflux-deficient yeast background strain, growth absorbance A615, 16 h | inhibition, % at 10 µM | 5% of 98,000 active | AID 738
The depositor's hits bear a star. Rule as the data show it, unless noted: active = inhibition above about 30%; inactive = the rest.

Screening O=c1[nH]c(=O)n(Cc2ccccc2)c(O)c1C=NCCCn1ccnc1 returned PostGolgi yeast 12, CYP2C9 act 0.4, CYP2C9 inhib 64*, CYP2C19 inh 7, CYP2C19 act 0.9 and PostGolgi ctrl 14.
For CCOC(=O)C1C(=O)NC2(C)CC1c1cc(OC)ccc1O2 (configuration not stated) the results were PostGolgi yeast 0, CYP2C9 act 1, CYP2C9 inhib -3, CYP2C19 inh 2, CYP2C19 act 1 and PostGolgi ctrl 3.
Screening CC12CN3CCN(C1)CC(C)(C3)C2=NO returned PostGolgi yeast 4, CYP2C9 act 1, CYP2C9 inhib -4, CYP2C19 inh -3, CYP2C19 act 1 and PostGolgi ctrl 3.
For CC(C)c1ccc(N2C(=O)NC(=O)/C(=C\c3cnc(-c4ccccc4)nc3)C2=O)cc1 the results were PostGolgi yeast 5, CYP2C9 act 0.8, CYP2C9 inhib 24, CYP2C19 inh 28, CYP2C19 act 0.7 and PostGolgi ctrl -3.
Screening COC(=O)C(C)Oc1cc(C)cc2oc(=O)c3c(c12)CCC3 (configuration not stated) returned PostGolgi yeast 6, CYP2C9 act 0.1, CYP2C9 inhib 92*, CYP2C19 inh 72*, CYP2C19 act 0.3 and PostGolgi ctrl 6.
Screening COP(=S)(OC)SCN1C(=O)c2ccccc2C1=O returned PostGolgi yeast -6, CYP2C9 act 0.3, CYP2C9 inhib 71*, CYP2C19 inh 98*, CYP2C19 act 0 and PostGolgi ctrl -3.
`COc1ccc(CNCC(=O)N2CCC3(CC2)OCCO3)cc1` gave PostGolgi yeast 0, CYP2C9 act 1, CYP2C9 inhib -4, CYP2C19 inh 30, CYP2C19 act 0.7 and PostGolgi ctrl 6.
`Cn1c(O)c(C=NCCc2c[nH]c3ccccc23)c(=O)n(C)c1=O` gave PostGolgi yeast -4, CYP2C9 act 1, CYP2C9 inhib 0, CYP2C19 inh -9, CYP2C19 act 1.1 and PostGolgi ctrl 12.
For COCCNC(=O)c1c(NC(=O)c2ccco2)n(Cc2ccccc2)c2nc3ccccc3nc12 the results were PostGolgi yeast 2, CYP2C9 act 0.2, CYP2C9 inhib 76*, CYP2C19 inh 38, CYP2C19 act 0.6 and PostGolgi ctrl 3.
CCOP1(=S)Oc2cc3c(cc2C(C(=O)OC)(C(F)(F)F)O1)OCO3 (configuration not stated) was read as PostGolgi yeast -5, CYP2C9 act 0.1, CYP2C9 inhib 89*, CYP2C19 inh 98*, CYP2C19 act 0 and PostGolgi ctrl 12.
`COCCn1cc(C(=O)N2CCC3(CC2)OCCO3)c2c3ccccc3n(C)c2c1=O` gave PostGolgi yeast -3, CYP2C9 act 1, CYP2C9 inhib -4, CYP2C19 inh -7, CYP2C19 act 1.1 and PostGolgi ctrl 1.
`O=C(c1ccccc1F)c1cn(Cc2ccccc2)c2ccccc12` gave PostGolgi yeast 0, CYP2C9 act 1, CYP2C9 inhib 2, CYP2C19 inh 60*, CYP2C19 act 0.4 and PostGolgi ctrl 21.
For CCOC(=O)Cn1cc(C(=O)c2ccccc2F)c2ccccc21 the results were PostGolgi yeast -2, CYP2C9 act 0.5, CYP2C9 inhib 48, CYP2C19 inh 68*, CYP2C19 act 0.3 and PostGolgi ctrl -13.
CN1CCC2(CC1)NC(=O)C1=C(CN(C)CC1)N2 was read as PostGolgi yeast -4 and PostGolgi ctrl 10.
CCC(=NCC1CCCO1)c1c(O)n(-c2ccc(Cl)cc2)c(=O)[nH]c1=O (configuration not stated) was read as PostGolgi yeast -1, CYP2C9 act 1.2, CYP2C9 inhib -21, CYP2C19 inh 27, CYP2C19 act 0.7 and PostGolgi ctrl 2.
`CN(CCc1ccccc1)Cc1ccccc1[N+](=O)[O-]` gave PostGolgi yeast 0, CYP2C9 act 0.2, CYP2C9 inhib 76*, CYP2C19 inh 91*, CYP2C19 act 0.1 and PostGolgi ctrl 5.
Screening N[C@@H](Cc1c[nH]c2ccccc12)c1nnc(SCc2ccc(Cl)cc2)o1 returned PostGolgi yeast 47*, CYP2C9 act 0.6, CYP2C9 inhib 44, CYP2C19 inh 66*, CYP2C19 act 0.3 and PostGolgi ctrl -1.
`Cc1ccc(N2C(=O)/C(=C/c3ccc(CN(CCC#N)S(C)(=O)=O)o3)C(=O)NC2=S)cc1` gave PostGolgi yeast -5, CYP2C9 act 0.5, CYP2C9 inhib 47, CYP2C19 inh 11, CYP2C19 act 0.9 and PostGolgi ctrl 6.
For O=c1[nH]c(=O)n(CCC2=CCCCC2)c(O)c1C=NC1CCN(Cc2ccccc2)CC1 the results were PostGolgi yeast -5, CYP2C9 act 0.2, CYP2C9 inhib 80*, CYP2C19 inh 31, CYP2C19 act 0.7 and PostGolgi ctrl -5.
For CC(=O)Nc1ccc2c(c1)CC1(C(=O)N(C)C(=O)N(C)C1=O)C1CCCN21 (configuration not stated) the results were PostGolgi yeast -5, CYP2C9 act 0.9, CYP2C9 inhib 7, CYP2C19 inh 4, CYP2C19 act 1 and PostGolgi ctrl 2.
`CCC(=NC1CC1)c1c(O)n(C2CCCCC2)c(=O)[nH]c1=O` gave PostGolgi yeast -3, CYP2C9 act 1, CYP2C9 inhib 2, CYP2C19 inh 99*, CYP2C19 act 0 and PostGolgi ctrl 28.
Screening O=P(N1CCCCC1)(N1CCCCC1)C(Cl)(Cl)Cl returned PostGolgi yeast 4, CYP2C9 act 0.5, CYP2C9 inhib 46, CYP2C19 inh 36, CYP2C19 act 0.6 and PostGolgi ctrl 17.
For O/N=C1/C(=C\c2ccccc2)N2CCC1CC2 the results were PostGolgi yeast 2, CYP2C9 act 0.7, CYP2C9 inhib 35, CYP2C19 inh 83*, CYP2C19 act 0.2 and PostGolgi ctrl 15.
FC(F)(F)c1ccc2c(c1)nnn2C1CCN(Cc2nnnn2Cc2ccccc2)CC1 was read as PostGolgi yeast 4, CYP2C9 act 0.1, CYP2C9 inhib 93*, CYP2C19 inh 48, CYP2C19 act 0.5 and PostGolgi ctrl 14.
For CC(=O)OC1(Cc2ccccc2)CN2CCC1c1ccccc12 (configuration not stated) the results were PostGolgi yeast -3, CYP2C9 act 0.4, CYP2C9 inhib 60*, CYP2C19 inh 74*, CYP2C19 act 0.3 and PostGolgi ctrl 12.
Cc1ccc(S(=O)(=O)N2CCCC(C(=O)N3CCC4(CC3)OCCO4)C2)cc1 (configuration not stated) was read as PostGolgi yeast 5, CYP2C9 act 1.1, CYP2C9 inhib -6, CYP2C19 inh 3, CYP2C19 act 1 and PostGolgi ctrl 24.
Screening CCn1c(O)c(C=Nc2ccc(N3CCOCC3)cc2)c(=O)n(CC)c1=S returned PostGolgi yeast 1, CYP2C9 act 0.9, CYP2C9 inhib 8, CYP2C19 inh 22, CYP2C19 act 0.8 and PostGolgi ctrl 7.
For Cc1ccc(N(C)C(=O)Oc2ccc(C(=O)c3ccc(Cl)cc3)cc2)cc1 the results were PostGolgi yeast 9, CYP2C9 act 0.4, CYP2C9 inhib 60*, CYP2C19 inh 50*, CYP2C19 act 0.5 and PostGolgi ctrl 3.
